Experimental data reported in PubChem BioAssay AID1159580 (chemical genetic matrix, 2015).
Several values for one entry are separate records, joined by “and”; a condition that tells them apart may be missing. Equal entries are not always repeated. About 2,000 (36%) of roughly 5,500 compounds were called active. Another 18% or so got no clear call; they are omitted. Rule as the data show it: active = normalized growth mostly below about 0.91 (no sharp cut-off); inconclusive = no clear call, values can overlap the other calls; inactive = mostly above about 0.92. Some of the results follow.

Assay: chemical genetic growth profiling, strain panel (AID 1159580);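 also: tested at 20 µM; growth read once vehicle control cultures reached saturation at 30 °C; 1 = growth at the plate median or of vehicle wells; lower values mean less growth of the strain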
Conditions: growth OD

Measured: normalized growth

O=C1N=C(O)CN1/N=C\c1ccc(-c2ccc([N+](=O)[O-])cc2)o1
inactive: S. cerevisiae deletion strains, locus YJR075W, strain HOC1, hits give low values 1.03 and 0.99 | S. cerevisiae deletion strains, locus YKL009W, strain mrt4, hits give low values 1.04 | S. cerevisiae deletion strains, locus YKL068W, hits give low values 1.03 | S. cerevisiae deletion strains, locus YKL085W, strain MDH1 (second series), hits give low values 1.02 | S. cerevisiae deletion strains, locus YKL085W, strain MDH1, hits give low values 1.02 | S. cerevisiae deletion strains, locus YKL160W, strain elf1, hits give low values 0.994 | S. cerevisiae deletion strains, locus YKL190W, strain CNB1, hits give low values 1.02 | S. cerevisiae deletion strains, locus YKR001C, strain vps1, hits give low values 1.03 | S. cerevisiae deletion strains, locus YKR026C, strain gcn3, hits give low values 0.99 | S. cerevisiae deletion strains, locus YKR091W, strain srl3, hits give low values 0.98 | S. cerevisiae deletion strains, locus YLL001W, strain dnm1, hits give low values 1 | S. cerevisiae deletion strains, locus YLL026W, hits give low values 0.997 | S. cerevisiae deletion strains, locus YLL041C, strain sdh2, hits give low values 0.97 | S. cerevisiae deletion strains, locus YLR027C, strain aat2, hits give low values 0.988 | S. cerevisiae deletion strains, locus YLR039C, strain RIC1, hits give low values 1.05 | S. cerevisiae deletion strains, locus YLR058C, strain SHM2, hits give low values 1.02 | S. cerevisiae deletion strains, locus YLR102C, strain apc9, hits give low values 1.03 | S. cerevisiae deletion strains, locus YLR113W, strain HOG1, hits give low values 1.02 | S. cerevisiae deletion strains, locus YLR221C, strain rsa3, hits give low values 0.994 | S. cerevisiae deletion strains, locus YLR258W, strain gsy2, hits give low values 0.994 | S. cerevisiae deletion strains, locus YLR262C, strain YPT6 (second series), hits give low values 0.933 | S. cerevisiae deletion strains, locus YLR262C, strain YPT6, hits give low values 1.05 | S. cerevisiae deletion strains, locus YLR268W, strain sec22, hits give low values 1.01 | S. cerevisiae deletion strains, locus YLR320W, strain mms22, hits give low values 0.966 | S. cerevisiae deletion strains, locus YLR330W, strain CHS5, hits give low values 1.02 | S. cerevisiae deletion strains, locus YLR342W, strain FKS1 (second series), hits give low values 1 | S. cerevisiae deletion strains, locus YLR342W, strain FKS1, hits give low values 0.986 | S. cerevisiae deletion strains, locus YLR357W, strain rsc2, hits give low values 0.931 | S. cerevisiae deletion strains, locus YLR370C, strain arc18, hits give low values 0.985 | S. cerevisiae deletion strains, locus YLR371W, strain rom2, hits give low values 1.02 | S. cerevisiae deletion strains, locus YLR384C, strain iki3, hits give low values 0.974 | S. cerevisiae deletion strains, locus YLR418C, strain cdc73, hits give low values 1.02 | S. cerevisiae deletion strains, locus YML016C, strain PPZ1, hits give low values 1.02 | S. cerevisiae deletion strains, locus YML032C, strain rad52, hits give low values 1.03 | S. cerevisiae deletion strains, locus YML120C, strain ndi1, hits give low values 0.988 | S. cerevisiae deletion strains, locus YML124C, strain tub3, hits give low values 1.03 | S. cerevisiae deletion strains, locus YMR058W, strain fet3, hits give low values 0.972 | S. cerevisiae deletion strains, locus YMR078C, strain ctf18, hits give low values 1.04 | S. cerevisiae deletion strains, locus YMR125W, strain sto1, hits give low values 0.974 | S. cerevisiae deletion strains, locus YMR129W, hits give low values 0.98 | S. cerevisiae deletion strains, locus YMR205C, strain PFK2, hits give low values 0.996 | S. cerevisiae deletion strains, locus YMR223W, strain ubp8, hits give low values 1.02 | S. cerevisiae deletion strains, locus YMR231W, strain pep5, hits give low values 0.993 | S. cerevisiae deletion strains, locus YMR263W, strain SAP30, hits give low values 1.02 and 0.999 | S. cerevisiae deletion strains, locus YMR307W, strain GAS1, hits give low values 1.05 | S. cerevisiae deletion strains, locus YNL067W, strain RPL9B, hits give low values 1.02 | S. cerevisiae deletion strains, locus YNL071W, strain lat1, hits give low values 0.978 | S. cerevisiae deletion strains, locus YNL128W, strain TEP1, hits give low values 1.04 and 1.01 | S. cerevisiae deletion strains, locus YNL153C, strain GIM3, hits give low values 1.01 and 1.03 | S. cerevisiae deletion strains, locus YNL175C, strain NOP13, hits give low values 1.01 | S. cerevisiae deletion strains, locus YNL183C, strain NPR1, hits give low values 0.96 | S. cerevisiae deletion strains, locus YNL197C, strain WHI3, hits give low values 1.03 | S. cerevisiae deletion strains, locus YNL209W, strain ssb2, hits give low values 0.979 | S. cerevisiae deletion strains, locus YNL224C, strain SQS1, hits give low values 0.998 | S. cerevisiae deletion strains, locus YNL233W, strain BNI4, hits give low values 1.01 | S. cerevisiae deletion strains, locus YNL248C, strain rpa49, hits give low values 0.974 | S. cerevisiae deletion strains, locus YNL250W, strain rad50, hits give low values 1.06 | S. cerevisiae deletion strains, locus YNL271C, strain bni1, hits give low values 1.02 | S. cerevisiae deletion strains, locus YNL298W, strain CLA4, hits give low values 1.05 | S. cerevisiae deletion strains, locus YNL307C, strain MCK1, hits give low values 1.02 | S. cerevisiae deletion strains, locus YNL322C, strain KRE1 (second series), hits give low values 0.976 | S. cerevisiae deletion strains, locus YNL322C, strain KRE1, hits give low values 1.03 and 0.967 | S. cerevisiae deletion strains, locus YNR049C, strain mso1, hits give low values 0.988 | S. cerevisiae deletion strains, locus YNR052C, strain pop2, hits give low values 1.03 | S. cerevisiae deletion strains, locus YOL006C, strain TOP1, hits give low values 1.02 | S. cerevisiae deletion strains, locus YOL012C, strain htz1 0.991 | S. cerevisiae deletion strains, locus YOL147C, strain pex11, hits give low values 1.03 | S. cerevisiae deletion strains, locus YOR001W, strain rrp6, hits give low values 1.02 | S. cerevisiae deletion strains, locus YOR061W, strain CKA2, hits give low values 1.02 | S. cerevisiae deletion strains, locus YOR069W, strain VPS5, hits give low values 1.01 | S. cerevisiae deletion strains, locus YOR070C, strain gyp1, hits give low values 0.996 | S. cerevisiae deletion strains, locus YOR080W, strain dia2, hits give low values 0.989 | S. cerevisiae deletion strains, locus YOR083W, strain WHI5 (second series), hits give low values 1.03 | S. cerevisiae deletion strains, locus YOR083W, strain WHI5, hits give low values 0.977 | S. cerevisiae deletion strains, locus YOR106W, strain vam3, hits give low values 0.972 | S. cerevisiae deletion strains, locus YOR136W, strain idh2, hits give low values 1.03 | S. cerevisiae deletion strains, locus YOR144C, strain elg1, hits give low values 1.03 | S. cerevisiae deletion strains, locus YOR184W, strain ser1, hits give low values 1.04 | S. cerevisiae deletion strains, locus YOR231W, strain MKK1, hits give low values 1.03 | S. cerevisiae deletion strains, locus YOR265W, strain rbl2, hits give low values 0.986 | S. cerevisiae deletion strains, locus YOR270C, strain vph1, hits give low values 0.911 | S. cerevisiae deletion strains, locus YOR290C, strain snf2, hits give low values 0.961 | S. cerevisiae deletion strains, locus YOR316C, strain cot1, hits give low values 1.02 | S. cerevisiae deletion strains, locus YPL051W, strain arl3, hits give low values 0.999 | S. cerevisiae deletion strains, locus YPL055C, strain LGE1, hits give low values 1.02 | S. cerevisiae deletion strains, locus YPL078C, strain atp4, hits give low values 0.973 | S. cerevisiae deletion strains, locus YPL106C, strain sse1, hits give low values 0.981 | S. cerevisiae deletion strains, locus YPL240C, strain hsp82, hits give low values 0.993 | S. cerevisiae deletion strains, locus YPL241C, strain CIN2, hits give low values 1.02 and 1 | S. cerevisiae deletion strains, locus YPL256C, strain CLN2, hits give low values 1 | S. cerevisiae deletion strains, locus YPR119W, strain clb2, hits give low values 1.02 | S. cerevisiae deletion strains, locus YPR141C, strain kar3, hits give low values 1.04 | S. cerevisiae deletion strains, locus YPR163C, strain tif3, hits give low values 1.03 | S. cerevisiae deletion strains, locus YPR167C, strain met16, hits give low values 1.04 | S. cerevisiae deletion strains, strain wtn01, hits give low values 1.03 | S. cerevisiae strains, strain wild type, hits give low values 1.02
